Measurements: PubChem BioAssay (NCATS)
“And” between values parts separate entries of the source, which are not always exact repeats. Equal entries are not always repeated. Records with an inconclusive call do not appear. The source made the active and inactive calls. Calls follow the shape of the dose curve; as a rule, active = well fitted curve in the direction sought with a large enough effect; inconclusive = small, poorly fitted or top-dose-only effect, or another doubt; inactive = no such curve, though single readings can be large; an effect the other way counts as inactive or inconclusive.

Assays:
[1] = qHTS Assay for Identifying Gametocytocidal Compounds (AID 743244);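 also: % is scaled to controls: 0 for no effect and ±100 for the full control effect; actives lower the fluorescent signal which means gametocytes are killed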; conditions: P. falciparum 3D7 stage III-V gametocytes, alamarBlue, 72 h; max response: hits give low values
Method in brief: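 P. falciparum 3D7 stage III–V gametocytes (20,000 cells/well) were exposed to compounds for 72 h at 37 °C, 5% CO2. AlamarBlue was then added for 24 h; decreased resorufin fluorescence (Ex 525/Em 598 nm) indicated loss of viability.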

[2] = qHTS assay for measurement of the activity of small molecule inhibitors on Zika virus induced Caspase-3 activity in human iPSC derived neural progenitor cells (hNPCs) (AID 1224857); also: % of control where 0% means no effect; nearly all actives have a fitted effect of over 65% in size
Method in brief: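 hNPCs seeded 350 cells/well, cultured 16–20 h; compounds added 1 h before ZIKV (2 FFU/cell), 37 C 6 h. Caspase-Glo 3/7 luminescence after 30 min RT; % inhibition from induction scaled to uninfected (0%) and infected (100%) wells.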

[3] = qHTS assay for measurement of the activity of small molecule inhibitors on Zika virus induced Caspase-3 activity in human astrocytoma cells (AID 1224859);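 also: plate controls were ZIKV-infected untreated cells for no effect and uninfected cells for full effect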
Method in brief: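 Luminescence read-out (Caspase-Glo 3/7, 30 min RT) of caspase activity in SNB-19 cells infected 6 h with ZIKV, 2 FFU/cell, after 1 h compound pretreatment; % inhibition from induction normalised to uninfected (0%) and infected (100%) wells.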

[4] = qHTS assay to identify small molecule inhibitors of chordoma cells - UCH-1 (AID 1259355); also: % is scaled to controls: 0 for no effect and ±100 for the full control effect; nearly all actives have a fitted effect of over 55% in size
Method in brief: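 Cells (800/well) were seeded and left overnight at 37 C, 5% CO2, then treated with drugs at 15 concentrations plus a combination mix of auranofin, camptothecin, doxorubicin, rubitecan and topotecan. Viability after 48hr was read by CellTiter-Glo luminescence.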

[5] = qHTS assay to identify small molecule inhibitors of chordoma cells - UCH-2 (AID 1259356); also: series mostly up to about 46 µM; % is scaled to controls: 0 for no effect and ±100 for the full control effect
[6] = P-glycoprotein substrates identified in KB-8-5-11 adenocarcinoma cell line, qHTS therapeutic library screen (AID 1346987); conditions: outcome: dose series up to 44.5 µM; also: series mostly up to about 44 µM; % is scaled to controls: 0 for no effect and ±100 for the full control effect; nearly all actives have a fitted effect of over 65% in size
Method in brief: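 KB-8-5-11, a colchicine-selected P-gp-overexpressing KB-3-1 subline, was grown without colchicine for the assay. Cells were seeded at 500 cells/well, dosed in concentration-response and incubated 72 h at 37 degree C, 5% CO2. Viability was read by CellTiter-Glo luminescence.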

[7] = qHTS of pediatric cancer cell lines to identify multiple opportunities for drug repurposing: Primary screen for TC32 cells (AID 1347089); also: % is scaled to controls: 0 for no effect and ±100 for the full control effect; nearly all actives have a fitted effect of over 60% in size
Method in brief: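 Luminescent CellTiter-Glo read-out of metabolically active TC32 cells after 48 h compound exposure. Primary: MIPE 11-point, 0.78 nM–46 µM; NPC 8-point, 0.59 nM–46 µM. Confirmatory: 11-point dilutions.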

[8] = qHTS of pediatric cancer cell lines to identify multiple opportunities for drug repurposing: Primary screen for DAOY cells (AID 1347090);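 also: series mostly up to about 46 µM; plate controls were DMSO for no effect and bortezomib for full effect; nearly all actives have a fitted effect of over 55% in size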
Method in brief: (§1)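 Viability measured as metabolically active cells via CellTiter-Glo luminescence following 48 hours of compound exposure, 11-point dilutions in confirmatory testing. 500-1,000 cells/well plated 5 hours before dosing; controls were DMSO and 2.3 µM bortezomib.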

[9] = qHTS of pediatric cancer cell lines to identify multiple opportunities for drug repurposing: Primary screen for SJ-GBM2 cells (AID 1347091);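 also: plate controls were DMSO neutral control for no effect and bortezomib for full effect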
Method in brief: as §1

[10] = NS1 protein of Zika virus - qHTS assay to identify small molecule inhibitors in human HEK 293 cells (AID 1347053);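 also: series mostly up to about 46 µM; plate controls were infected untreated cells for no effect and uninfected cells for full effect; nearly all actives have a fitted effect of over 55% in size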
Method in brief: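 HEK 293 cells, seeded 20 h at 37 C, were pretreated with compound 1 h, then infected with ZIKV MR766 (MOI = 0.5) for 24 h. NS1 was read by TR-FRET with two anti-NS1 antibodies, normalized to uninfected and infected wells.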

[11] = qHTS assay for cell viability of HEK293 cells (AID 743288); conditions: ATP luminescence (CellTiter-Glo), 18 h, hits give low values; also: % is scaled to controls: 0 for no effect and ±100 for the full control effect; nearly all actives have a fitted effect of over 50% in size
Method in brief: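 Parental HEK293 cells were seeded at 2,000 cells/well, rested at least 5 h at 37 C, then exposed to compounds in DMSO for 18 h at 37 C. Viability was read as ATP-dependent luciferase luminescence after 30 min at room temperature.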

[12] = qHTS assay for cell viability of the p53RE-bla HCT-116 cell line (AID 743292); also: % is scaled to controls: 0 for no effect and ±100 for the full control effect; nearly all actives have a fitted effect of over 55% in size
Method in brief: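 ATP-based luminescent viability (CellTiter-Glo, 30 min RT) after 16 h compound treatment at 37 C of p53RE-bla HCT-116 cells, seeded at 4,000 cells/well and rested 5 h before dosing.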

Measured: max response

CCN(CC)CCOC(=O)C(c1ccccc1)c1ccccc1
inactive: [1] -5.96% | [2] | [3] | [4] | [5] | [6] | [7] | [8] | [9]

OC(CCN1CCCC1)(c1ccccc1)C1CCCCC1 (stereo unspecified)
inactive: [1] 3.62% | [2] | [3] | [4] | [5] | [6] | [7] | [8] | [9]

CC(=O)N[C@H]1[C@H]([C@H](O)[C@H](O)CO)OC(C(=O)O)=C[C@@H]1N=C(N)N
inactive: [1] 5.37% | [2] | [3] | [4] | [5] | [6] | [10] | [7]

CCCCCOC(=O)Nc1nc(=O)n([C@@H]2O[C@H](C)[C@@H](O)[C@H]2O)cc1F
inactive: [1] 5.02% | [2] | [3] | [4] | [5] | [6] | [10] | [7] | [9]

CC(=O)OCC(COC(C)=O)OC(C)=O
inactive: [1] 41.8% | [11] 2.21% and 6.16% | [12] | [2] | [3] | [4] | [5] | [6] | [10] | [7] | [9]

O=C(O)COC(=O)Cc1ccccc1Nc1c(Cl)cccc1Cl
inactive: [1] 5.55% | [2] | [3] | [4] | [5] | [6] | [7] | [8]

CC(=O)OC[C@H]1O[C@@](COC(C)=O)(O[C@H]2O[C@H](COC(C)=O)[C@@H](OC(C)=O)[C@H](OC(C)=O)[C@H]2OC(C)=O)[C@@H](OC(C)=O)[C@@H]1OC(C)=O
inactive: [1] -6.87% | [2] | [3] | [4] | [5] | [6] | [7] | [8] | [9]

Nc1ncnc2c1ncn2[C@@H]1O[C@H](COP(=O)(O)O)[C@@H](O)[C@H]1O
inactive: [1] -1.97% | [2] | [3] | [4] | [5] | [6] | [10] | [7] | [9]

O=c1[nH]c2cc(C(F)(F)F)c(N3CCOCC3)cc2n(CP(=O)(O)O)c1=O
inactive: [1] 2.6% | [2] | [3] | [4] | [5] | [6] | [10] | [7] | [9]

Cc1cccc(Nc2ccccc2C(=O)O)c1C
inactive: [1] 4.7% | [11] 2.21% | [12] | [2] | [3] | [4] | [5] | [6] | [7] | [8] | [9]

Cc1ccc2c(c1)c1c3n2CCNC3CCC1 (stereo unspecified)
inactive: [1] 5.73% | [2] | [3] | [4] | [5] | [6] | [10] | [8] | [9]
